eIF4H FP inh: inhibitors of RNA binding by human eIF4H | Q15056 | eIF4H fluorescence polarization binding assay | inhibition, % at 35 µM | hit rate 0.94% among 290,000 | AID 2012;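 note: calls also rest on retests at 20 µM and on dose response follow-up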
PABP FP inh: blocks human PABP binding to poly(A) RNA. P11940. hit rate 1% among 290,000. fluorescence polarization. AID 2014. calls only at 35 µM;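 note: calls also rest on retests at 20 µM and on dose response follow-up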
MLLE-PAM2 inh: inhibitors of microRNA-mediated deadenylation, human PABP1 MLLE binding; P11940; GST-MLLE / FITC-PAM2 fluorescence polarization; inhibition, % at 20 µM; hit rate 0.36% among 360,000; in the data active = inhibition above about 35%, passing the limit was not always enough
eIF4E 4G PPI: eIF4E/eIF4G interaction inhibition in translation initiation | hit rate 0.37% among 220,000 | inhibition, % at 21.7 µM | P63073+Q04637 | AID 782 | TR-FRET eIF4E-eIF4GI(517-606) binding, 2 h;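 active = inhibition above about 30%, limit read from the data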
EBV gp42 inh: EBV gp42 inhibition. Q1HVG2. Fluorescence polarization binding assay, mP read-out. inhibition, % (tested at 21.74 µM). hit rate 0.42% among 220,000. AID 1085; in the data active = inhibition above about 50%
Numbers stand for hits; [ ] = another dose, or the depositor's remark. The list is not random: actives were taken first. Their share in the collection is about 1.7%. Unless noted, the rule behind the calls is not given here.

Cn1c(SCC(=O)Nc2ccc3nc(SCC(=O)NC4CC4)sc3c2)nnc1-c1ccccc1 was read as eIF4H FP inh inactive, PABP FP inh inactive, MLLE-PAM2 inh inactive, eIF4E 4G PPI inactive and EBV gp42 inh inactive.
CC[n+]1ccc(/C=C2\Sc3ccccc3N2CCCS(=O)(=O)[O-])c2ccccc21 was read as eIF4H FP inh inactive, PABP FP inh active, MLLE-PAM2 inh inactive, eIF4E 4G PPI inactive and EBV gp42 inh inactive.
Screening CCCCCC(=O)Nc1cccc(C2=NOC3(C2)C[C@H](C(N)=O)N(C(=O)CC#N)C3)c1 (some centres not stated) returned eIF4H FP inh inactive, PABP FP inh active, eIF4E 4G PPI inactive and EBV gp42 inh inactive.
Screening COc1ccc(CCNC(=O)c2ccc(CNS(=O)(=O)c3cc(C)ccc3C)cc2)cc1OC returned eIF4H FP inh inactive, PABP FP inh inactive, MLLE-PAM2 inh inactive, eIF4E 4G PPI inactive and EBV gp42 inh inactive.
`COc1ccc(Cl)cc1N=Cc1c(O)cc(C)oc1=O` gave MLLE-PAM2 inh inactive.
For Cc1ccc(-c2cc(C(=O)N/N=C/c3c[nH]c4ccccc34)n[nH]2)o1 the results were eIF4H FP inh inactive, PABP FP inh active, MLLE-PAM2 inh inactive, eIF4E 4G PPI inactive and EBV gp42 inh inactive.
Screening CCOC(=O)N=Nc1c(O)n(C)c2ccccc12 returned eIF4H FP inh inactive, PABP FP inh inactive, MLLE-PAM2 inh inactive, eIF4E 4G PPI inactive and EBV gp42 inh inactive.
O=C1C=C(NCc2ccc(Cl)cc2)CC(c2ccco2)C1 (configuration not stated) was read as MLLE-PAM2 inh inactive, eIF4E 4G PPI inactive and EBV gp42 inh inactive.
Screening CCOc1cccc(=O)c2c(C)oc(C)c12 returned eIF4H FP inh inactive, PABP FP inh inactive, MLLE-PAM2 inh 44, eIF4E 4G PPI inactive and EBV gp42 inh inactive.
`CCC(=O)NC(=S)Nc1ccc(NC(=O)c2ccc([N+](=O)[O-])cc2)cc1` gave eIF4H FP inh inactive, PABP FP inh inactive, MLLE-PAM2 inh inactive, eIF4E 4G PPI 56[fluorescence artefact?] and EBV gp42 inh inactive.
For CC1=CC(C)(C)N(S(=O)(=O)c2ccc(C)cc2)c2ccc(C)cc21 the results were eIF4H FP inh inactive, PABP FP inh inactive, MLLE-PAM2 inh inactive, eIF4E 4G PPI inactive and EBV gp42 inh inactive.
Cc1cc(C)nc(SCNC(=O)c2ccccc2)n1 was read as eIF4H FP inh inactive, PABP FP inh inactive, MLLE-PAM2 inh 43, eIF4E 4G PPI inactive and EBV gp42 inh inactive.
Screening CC(c1ccccc1)N1CCc2[nH]c(=S)[nH]c(=O)c2C1 (configuration not stated) returned eIF4H FP inh inactive, PABP FP inh inactive, MLLE-PAM2 inh 39, eIF4E 4G PPI inactive and EBV gp42 inh inactive.
For Cc1nc(S/C(=C\c2ccc(-c3ccc(C(=O)O)c(Cl)c3)o2)C(=O)O)n[nH]1 the results were eIF4H FP inh 74.8, PABP FP inh active, MLLE-PAM2 inh inactive, eIF4E 4G PPI inactive and EBV gp42 inh inactive.
Screening CC(OC(=O)CNS(=O)(=O)c1ccc(C#N)cc1)C(=O)Nc1cccc(C#N)c1 (configuration not stated) returned MLLE-PAM2 inh inactive.
Screening O=C(N/N=C/c1ccc([N+](=O)[O-])o1)c1cc(-c2cccc(Br)c2)nc2ccccc12 returned eIF4H FP inh 56, PABP FP inh inactive, MLLE-PAM2 inh inactive, eIF4E 4G PPI inactive and EBV gp42 inh inactive.
Screening O=C(/C=C/c1ccco1)Nc1ccccc1N1CCCC1 returned eIF4H FP inh inactive, PABP FP inh inactive, MLLE-PAM2 inh inactive, eIF4E 4G PPI inactive and EBV gp42 inh inactive.
C=C(C)C(=O)Nc1cccc(C2=NOC3(C2)C[C@@H](C(N)=O)N(C(=O)CC(c2ccccc2)c2ccccc2)C3)c1 (some centres not stated) was read as eIF4H FP inh 90, PABP FP inh active, MLLE-PAM2 inh inactive, eIF4E 4G PPI inactive and EBV gp42 inh inactive.
For CCN(CC)c1nc2ccccc2nc1C(C#N)C(=O)NCCc1ccccc1 (configuration not stated) the results were eIF4H FP inh 29, PABP FP inh inactive, MLLE-PAM2 inh inactive, eIF4E 4G PPI inactive and EBV gp42 inh 78.
For Cc1nnc(SCC(=O)NNC(=O)c2ccccc2)n1Cc1ccccc1 the results were MLLE-PAM2 inh inactive.
Screening COc1ccc(C(=O)NC(=S)NCc2cccnc2)cc1[N+](=O)[O-] returned eIF4H FP inh inactive, PABP FP inh inactive, MLLE-PAM2 inh 38, eIF4E 4G PPI inactive and EBV gp42 inh inactive.
`COc1cc(/C=C/C(=O)N2C(=O)c3cccc(N)c3C2=O)cc(OC)c1OC` gave eIF4H FP inh inactive, PABP FP inh inactive, MLLE-PAM2 inh inactive, eIF4E 4G PPI inactive and EBV gp42 inh inactive.
For CCN(c1ccc(OC)cc1)S(=O)(=O)c1nnc(NC(=O)c2ccccc2Cl)s1 the results were MLLE-PAM2 inh inactive.
Screening COc1ccccc1CCC(=O)N(C)C1CCCN(Cc2ccccc2F)C1 (configuration not stated) returned eIF4H FP inh inactive, PABP FP inh inactive and MLLE-PAM2 inh inactive.
COC(=O)c1ccc2c(c1)SC1=C(CCCC1=O)N2 was read as eIF4H FP inh inconclusive, PABP FP inh inconclusive, MLLE-PAM2 inh inactive, eIF4E 4G PPI inactive and EBV gp42 inh 145.5.
